Only some compounds are listed: those with a hit (about 9% of all), similar ones and a draw of the others.
BAZ2B inh – inhibitors of human BAZ2B bromodomain. AlphaScreen BAZ2B-H3K14Ac peptide displacement. Potency, µM (highest dose often 114 µM), for inactives: top-dose activity change, negative = inhibition, actives largely listed as inhibitors. 360,000 tested, 4.4% active. AID 504333; note: % is set by controls: 0 for no effect and ±100 for the full control effect; nearly all actives have a fitted effect of over 60% in size
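Multi-concentration screen (max 110 uM) measuring displacement of acetylated histone H3 peptide from BAZ2B by AlphaScreen, using 50 nM protein, 50 nM peptide and 10 ug/mL streptavidin donor plus Ni-chelate acceptor beads.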
JMJD2A Tudor inh – blocks the human JMJD2A Tudor domain | 390,000 tested, 4.4% active | AlphaScreen JMJD2A-Tudor / H3K4me3 peptide binding | Potency, µM (highest dose often 114 µM), for inactives: top-dose activity change, negative = inhibition, usual class: inhibitors | AID 504339 | O75164; note: % is set by controls: 0 for no effect and ±100 for the full control effect; nearly all actives have a fitted effect of over 50% in size
HP1b chromo inh – inhibitors of HP1-beta chromodomain binding to methylated histone tails; AlphaScreen HP1-beta / biotin-H3K9me3 peptide binding; Potency, µM (top dose mostly 114 µM), inactives show top-dose activity change, negative = inhibition, most hits filed as inhibitors; 390,000 tested, 0.56% active; AID 540317; note: nearly all actives have a fitted effect of over 70% in size
Target sequence (P83916 whole entry, looked up): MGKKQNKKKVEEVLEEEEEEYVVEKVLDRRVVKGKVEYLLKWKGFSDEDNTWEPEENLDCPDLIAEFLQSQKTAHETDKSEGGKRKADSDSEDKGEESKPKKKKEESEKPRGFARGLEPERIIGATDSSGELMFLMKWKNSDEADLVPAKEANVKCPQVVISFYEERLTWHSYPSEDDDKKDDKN
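HP1-beta protein (50 nM final) preincubated 30 min at room temperature with biotinylated H3(1-18)K9me3 peptide (50 nM) in PBS pH 7.4, 0.01% Tween-20, then compound added for 30 min. AlphaScreen streptavidin donor/nickel chelate acceptor beads (10 ug/mL final), 30 min dark, luminescence read.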
G9a block – G9a (human) methyltransferase inhibition | 350,000 tested, 8.8% active | AID 504332 | Potency, µM (titrated, usually from 102 µM), for the others: top-dose activity, negative = inhibition, hits mostly inhibitors | G9a H3K9 monomethylation, AlphaScreen, 2 h | Q96KQ7; note: % is set by controls: 0 for no effect and ±100 for the full control effect; nearly all actives have a fitted effect of over 75% in size
Target sequence (Q96KQ7 913-1193 limits assumed): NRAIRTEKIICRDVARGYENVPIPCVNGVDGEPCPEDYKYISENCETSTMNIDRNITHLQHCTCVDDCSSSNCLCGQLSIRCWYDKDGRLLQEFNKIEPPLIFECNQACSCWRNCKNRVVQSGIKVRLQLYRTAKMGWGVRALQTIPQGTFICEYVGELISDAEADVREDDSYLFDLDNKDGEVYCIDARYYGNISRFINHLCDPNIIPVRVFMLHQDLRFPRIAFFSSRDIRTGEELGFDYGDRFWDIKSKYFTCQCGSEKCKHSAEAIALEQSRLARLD
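AlphaScreen detection with an anti-monomethyl H3K9 antibody quantified product after a 2 h room-temperature reaction containing 500 nM biotinylated H3K9 peptide, 20 µM SAM and 20 nM enzyme, which had been preincubated 15 min with compound.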
PLK1 PBD block – PLK1 (human) polo-box domain binding inhibition | Plk1 PBD binding of FITC phosphopeptide, fluorescence polarization | Potency, µM, for inactives: max response, negative = inhibition, most hits filed as inhibitors | 360,000 tested, 2.8% active; note: series mostly up to about 57 µM; % is set by controls: 0 for no effect and ±100 for the full control effect; nearly all actives have a fitted effect of over 65% in size
ALOX12 inh – blocks human arachidonate 12S-lipoxygenase; 580,000 tested, 1.1% active; Potency, µM (titrated, usually from 108 µM), without a hit: at the top dose activity change, negative = inhibition, hits mostly inhibitors; purified 12hLO, xylenol orange hydroperoxide absorbance; P18054; AID 1671190; note: % is set by controls: 0 for no effect and ±100 for the full control effect
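Purified human 12hLO (150 nM final) in 25 mM Hepes, 0.01% Triton X-100, pH 7.0 was preincubated 15 min at room temperature with compound. Then 40 uM arachidonic acid was added, 30 min. Hydroperoxide was read by Fe-XO absorbance ratio 573/405 nm.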
* = called active by the depositor; ? = inconclusive; · = no result shown; [ ] = remark or other dose. Calls come from the whole dose curve; as a rule, active = well fitted curve in the direction sought with a large enough effect; inconclusive = small, poorly fitted or top-dose-only effect, or another doubt; inactive = no such curve, though single readings can be large; an effect the other way counts as inactive or inconclusive. Potency is the fitted concentration of half-maximal effect.

SMILES	BAZ2B inh	JMJD2A Tudor inh	HP1b chromo inh	G9a block	PLK1 PBD block	ALOX12 inh
O=C1C(=O)N(CCCn2ccnc2)C(c2cccc(Br)c2)/C1=C(\O)c1ccc2c(c1)OCCO2 (configuration not stated)	-5%	?	13%	?	30µM*	7%
CN(C)/C=C/C(=O)c1cnc(-c2cccc(Cl)c2)s1	?	-24%	16%	-49%	-4%	32µM*
O=C(CSc1nc2ncc(Cl)cc2[nH]1)c1ccc2c(c1)OCO2	-21%	-17%	22%	?	-9%	?
CCN(CC)c1cccc(OC2=NS(=O)(=O)c3ccccc32)c1	56µM*	63µM*	-21%	16µM*	3.4µM*	?
CCOC(=O)C1=C(N)Oc2cc(O)ccc2C1c1ccc([N+](=O)[O-])cc1 (configuration not stated)	?	50µM*	-19%	40µM*	-5%	-9%
COC(=O)COc1cccc(NC(=O)c2ccc(C)cc2)c1	?	-16%	-1%	45%	-8%	?
CC1(C)NC(=O)N(CCCCOc2cccc(C(F)(F)F)c2)C1=O	4%	-8%	15%	-5%[59 µM]	-6%	1%
COc1ccc(S(=O)(=O)N2CCOCC2)cc1C(=O)NCc1ccccc1CN1CCCC1	8%	-7%	18%	-6%[12.7 µM]	-3%	417%
O=C(Nc1cccc(C(=O)O)c1)/C(=C/c1ccc([N+](=O)[O-])cc1)NC(=O)c1ccccc1	-21%	-14%	18%	-36%	-3%	-15%
Cc1csc(C(C)NC(=O)c2ccc(OC3CCN(CCc4ccccc4)CC3)cc2)n1 (configuration not stated)	-23%	-29%	11%	-7%	30µM*	-19%
Cc1ccc(S(=O)(=O)NC(=O)c2ccc(Br)o2)c(C)c1	1%	-10%	40%	-6%	-1%	-8%
CC1CC(C)CN(C(=O)COC(=O)C2CCN(S(=O)(=O)c3ccc4c(c3)OCCO4)CC2)C1 (configuration not stated)	8%	-8%	17%	?	-1%	-15%
FC(F)(F)c1cccc(N2CCN(C(=S)NC3CCCCC3)CC2)c1	2%	-10%	36%	8%	5%	50µM*
COc1ccc(-c2cc3nc(C)c(CCC(=O)N4CCN(c5ccc(F)cc5)CC4)c(C)n3n2)c(OC)c1	-16%	-27%	28%	?	·	-25%
N#CCCn1cc(C(=O)Nc2cccc(C(=O)O)c2)c(-c2ccc(Cl)cc2)n1	9%	-15%	25%	-2%	5%	-4%
Cc1ccc(S(=O)(=O)N(Cc2n[nH]c(=S)n2-c2ccccc2)c2cccc(Cl)c2)cc1	?	-13%	21%	·	0%	?
CCCN(CCC)C(=O)C1CC(=O)OC12CCOC(C)(C)C2 (configuration not stated)	5%	-7%	39%	6%[59 µM]	-3%	-2%
CCC1(c2ccc(NC(=O)c3cccc(OC)c3)cc2)CCC(=O)NC1=O (configuration not stated)	·	·	·	·	·	-49%
Clc1ccc(CN(CCCNc2ncnc(NCCCc3cnc[nH]3)n2)c2ccc(Br)cn2)cc1Cl	·	35µM*	·	·	·	·
S=c1[nH]nc(CCc2nc3ccccc3[nH]2)n1-c1cccc(Cl)c1	-8%	45µM*	20%	-1%[0.501 µM]	-14%	-29%
CC(=O)Nc1ccc(S(=O)(=O)N2CCN(C(C)CCc3ccccc3)CC2)cc1 (configuration not stated)	50µM*	1µM*	?	7.1µM*	-12%	5.6µM*
CCOc1cc2[nH]c(=S)n(CCCN3CCOCC3)c(=O)c2cc1OCC	1%	56µM*	9%	-47%[12.7 µM]	-4%	-23%
CCc1ccc(C(=O)/C=C/c2ccc([N+](=O)[O-])o2)cc1	?	?	?	32µM*	6µM*	?
CC(=O)N1[C@H](Cc2ccccc2)C=C[C@]1(C)C(=O)NCc1ccc(C)o1	-11%	-20%	19%	6.3µM*	-17%	·
CCCC(=O)Nc1ccc(C(=O)NNC(=S)NC(=O)c2ccc(Br)o2)cc1	5%	-4%[11.4 µM]	?	40µM*	24µM*	-18%
COc1ccccc1N1CCN(C(=O)c2ccc(CN3CCc4ccccc4C3)cc2)CC1	-1%	?	7%	-7%[59 µM]	-1%	11%
NS(=O)(=O)c1ccc(CCNC(=O)CCCCCNc2nc(=S)[nH]c3ccccc23)cc1	1%	·	·	50µM*	·	-9%
COc1ccc(C(=O)CN2CCN(CCN3C(=O)c4cccc5cccc(c45)C3=O)CC2)cc1	·	-18%[11.4 µM]	-9%	·	19µM*	?
CCOC(=O)c1[nH]c(C)c(/C(Br)=C/Br)c1C	·	·	·	·	·	6.3µM*
